This is a sample that favours compounds with a hit; in the whole collection about 19% have one here.
TDP1 cell CPT: DT40-hTDP1 cell growth loss with CPT | 420,000 tested, 12% active | chicken DT40 Tdp1-/-;hTDP1 cells + 20 nM CPT, ATP luminescence, 48 h | Potency, µM (titrated, usually from 46.2 µM), for inactives: at the highest dose activity change, negative = growth inhibition, usual class: inhibitors; also: potency is read from the fitted curve at half-maximal effect; % is scaled to controls: 0 for no effect and ±100 for the full control effect; nearly all actives have a fitted effect of over 55% in size
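Chicken DT40 Tdp1-/- cells stably complemented with human TDP1 were seeded at 400 cells/well in medium containing 20 nM camptothecin, exposed to pin-transferred compounds, and grown at 37 °C for at least 48 hr. Viability was read as ATP luminescence.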
MCF10A rereplic: inducers of DNA re-replication in MCF 10A breast cells; 350,000 tested, 2.9% active; Potency, µM (doses to about 46.1 µM), without a hit: at the top dose activity, positive = re-replication, actives largely listed as activators; MCF 10A DNA re-replication, Hoechst nuclear intensity, 48 h; also: potency is read from the fitted curve at half-maximal effect; % of control where 0% means no effect; nearly all actives have a fitted effect of over 50% in size
SW480 rereplic: DNA re-replication induction in SW480 cells; SW480 DNA re-replication, Hoechst DNA content imaging, 48 h; Potency, µM (series often up to 46.1 µM), without a hit: at the highest dose re-replication activation, usual class: activators; 340,000 tested, 1.8% active; AID 624297; also: potency is read from the fitted curve at half-maximal effect; % of control where 0% means no effect; nearly all actives have a fitted effect of over 55% in size
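Cells (250 per well) received 23 nL compound or DMSO by pin tool and were kept 48 hr at 37 C, 5% CO2. Nuclei were then stained with Hoechst for 40 min and scanned for DNA content.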
TDP1 cell noCPT: qHTS for Inhibitors of human tyrosyl-DNA phosphodiesterase 1 (TDP1): qHTS in cells in absence of CPT; Potency, µM (doses to about 46.2 µM), without a hit: at the top dose activity change, negative = growth inhibition, actives largely listed as inhibitors; 420,000 tested, 15% active; DT40 Tdp1-/- hTDP1 cells, no CPT, ATP luminescence, 48 h; also: potency is read from the fitted curve at half-maximal effect; % is scaled to controls: 0 for no effect and ±100 for the full control effect; nearly all actives have a fitted effect of over 55% in size
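Chicken DT40 Tdp1-/- cells stably complemented with human TDP1 were seeded at 400 cells/well with DMSO in place of 20 nM camptothecin. After compound pinning, cells grew at least 48 hr at 37 °C; viability read by CellTiter-Glo luminescence.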
Chronic BCR inh: chronic active BCR signaling inhibition. ABC-DLBCL IkBa-CBG/CBR reporter, luminescence ratio, 4 h. Potency, µM (highest dose often 46.1 µM), without a hit: at the top dose activity change, negative = inhibition, usual class: inhibitors. 340,000 tested, 0.05% active; active = well fitted inhibition curve with a large enough effect in the signal ratio, with a control signal flat, not every such curve was filed as active; inconclusive = small, poorly fitted or top-dose-only effect, or effect the other way, or a change in a side signal; the % refers to the signal ratio;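 also: potency is read from the fitted curve at half-maximal effect; plate controls were basal doxycycline-induced cells for no effect and cells given 10 µM MG132 for full effect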
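Doxycycline induced both beetle luciferases in TMD8 lymphoma cells; IKK-driven degradation limits the IkappaBalpha-fused green signal, while red luminescence normalises for cell number and nonspecific effects. Compounds tested up to 46 uM, 4 hrs.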
IL-1B inflam inh: inflammasome signaling inhibition, IL-1 beta readout | THP-1 LPS/ATP IL-1B secretion, AlphaLISA, 16 h; hits give low values | activity change, % at 57.5 µM | 360,000 tested, 4.7% active | AID 743279; in the data active = activity change below about -50%; inconclusive = mostly about -30% to -49%; also: % is scaled to controls: 0 for no effect and ±100 for the full control effect
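Secreted IL-1B measured by AlphaLISA bead assay after 16 h compound exposure of THP-1 cells; compounds (final up to 57.5 uM) added 1 h before LPS (250 ng/mL) and ATP (1.25 mM) stimulation; lower signal means less secretion.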
An asterisk follows results filed as active; i = inactive; ? = inconclusive; / = no result shown; ! = a repeat was not active; [ ] = another dose, or the depositor's remark. Unless noted, calls follow the shape of the dose curve; as a rule, active = well fitted curve in the direction sought with a large enough effect; inconclusive = small, poorly fitted or top-dose-only effect, or another doubt; inactive = no such curve, though single readings can be large; an effect the other way counts as inactive or inconclusive.

SMILES | TDP1 cell CPT | MCF10A rereplic | SW480 rereplic | TDP1 cell noCPT | Chronic BCR inh | IL-1B inflam inh
Cc1ccc2onc(CNC(=O)N3CCN(c4cccc(C(F)(F)F)c4)CC3)c2c1 | -28% | / | / | ? | / | /
CCOC(=O)C1CCN(C(=O)c2oc3ccc(S(=O)(=O)N4CC(C)CC(C)C4)cc3c2C)CC1 (centres undefined) | 18µM* | 25% | 7% | 16µM* | ? | -15
COc1cc2nc(SCC(=O)NCc3ccco3)n(Cc3ccc(Cl)cc3)c(=O)c2cc1OC | ? | 15µM* | 18µM* | -4% | 13% | 39
COc1cc(/C=c2\sc3n(c2=O)CCCN=3)ccc1O | -25% | 25% | ? | -23% | -6% | -20
Cc1ccc(C#N)c(SCCN2CCCCC2)n1 | 11% | -2% | 1% | -9% | -4% | -10
C=CCNC(=O)C1CC2Cn3c(nc4cc(Cl)c(Cl)cc43)C2N1C (centres undefined) | -16% | 4% | 6% | -18% | 0% | 25
CCOc1ccccc1CNS(=O)(=O)c1ccc2c(c1)C(C)(C)C(=O)N2C | ? | -2% | -6% | 23µM*! | -2% | 28
CCOc1ccc(OCC)c(NC(=O)C2CCN(S(=O)(=O)c3ccc(Br)s3)CC2)c1 | 3% | / | / | -12% | / | /
Cc1cc(NC(=O)CS(=O)c2cn(Cc3cccc(Cl)c3)c3ccccc23)no1 (centres undefined) | 21µM* | / | / | 16µM* | / | 17
CCc1ccc(-c2nn(CC(=O)NC3CCCCC3)c3c2cnc2ccc(C)cc23)cc1 | -10% | / | / | -5% | / | /
C/C(=N\NC(=O)c1ccoc1C)c1cccc2ccccc12 | ? | ? | -7% | ? | ? | 41
CCc1nnc2c(NCc3cccc(OC)c3)nc3ccccc3n12 | -26% | / | / | ? | / | /
CC1CN(CC(=O)Nc2nc3ccccc3s2)CC(C)O1 (centres undefined) | 4% | ? | 0% | 0% | -10% | 23
CCCCC(=O)N1CCN(c2nc3ccc(Cl)cc3s2)CC1 | 16µM* | 5% | -3% | ? | 10% | -19
CCn1cc(C(=O)N[C@@H](CC(C)C)C(=O)NCCCn2ccnc2)c(=O)c2cc3c(cc21)OCO3 | -5% | 1% | 13µM* | 0% | ? | 2
Cc1cc(=O)oc2cc(OCC(=O)Nc3c(C)n(C)n(-c4ccccc4)c3=O)c(Cl)cc12 | -13% | -2% | -3% | -10% | 3% | -2
O=C(NCC1CCCCC1)c1cc2ccccc2cc1O | 21µM* | 18µM* | ? | ? | ? | -88*
CCOCCCNC(=S)Nc1ccc2nc(N3CCOCC3)cc(C)c2c1 | -23% | -3% | -7% | ? | -1% | -12
CN1C(CC(=O)Nc2ccc(Cl)cc2Cl)c2ccccc2CC1(C)C (centres undefined) | 10µM* | ? | ? | 16µM* | 1% | /
O=C(O)COc1ccccc1/C=N/NC(=O)COc1ccc(-c2ccccc2)cc1 | 3% | -5% | -9% | 29µM* | 6% | -15
CC[C@@H]1CC=C[C@H]2[C@H]1C(=O)N(Cc1ccccc1)[C@H]2c1ccc(C(F)(F)F)cc1 | 15µM* | 7% | 1% | ? | -1% | 38
Cc1cccc(NC(=O)C(C)Oc2ccc(C)nc2[N+](=O)[O-])c1 (centres undefined) | -3% | -3% | -1% | -20% | ? | -16
Cc1nnsc1C(=O)Oc1ccccc1Cl | 16% | / | / | -18% | / | /
CC1CC(C)CN(C(=O)c2ccc(NS(=O)(=O)c3ccc4[nH]c(=O)[nH]c4c3)cc2)C1 (centres undefined) | 6% | 3% | -9% | 2% | 1% | -11
COc1ccc(S(=O)(=O)N2CCOC2CNC(=O)C(=O)NCCc2c[nH]c3ccccc23)cc1 (centres undefined) | 16µM* | 4% | 0% | ? | -9% | -16
SMILES | TDP1 cell CPT | MCF10A rereplic | SW480 rereplic | TDP1 cell noCPT | Chronic BCR inh | IL-1B inflam inh
Clc1ccccc1CSC1=NCCN1 | -18% | 13% | -5% | -6% | ? | -1
O=C(NCC(c1ccco1)S(=O)(=O)c1cccs1)c1ccc(Cl)cc1 (centres undefined) | -26% | / | / | ? | 2% | /
Brc1ccc(OCCCOc2cccc3cccnc23)cc1 | -1% | 14% | 0% | -23% | ? | -1
Fc1ccc(N/N=C2/CC(c3ccccc3)Oc3ccccc32)c(F)c1 (centres undefined) | 4% | ? | 0% | 3% | 2% | -52*
COc1cccc(Cn2c(=O)cnc3cnc(Oc4ccccc4)nc32)c1 | -5% | / | / | -12% | / | /
C=CCn1c2ccccc2c2nnc(SCCCn3c(=O)[nH]c4ccccc43)nc21 | ? | 21µM* | -2%[9.22 µM] | 13µM* | ? | -79*
O=C(Oc1ccccc1Cl)c1ccccc1 | -21% | 16µM* | 15% | 1% | / | 4
Cc1ccc(C(=O)N/N=C\c2ccc(-c3ccc([N+](=O)[O-])cc3)o2)cn1 | 0% | -1% | -5% | ? | 2% | -14
Cc1cc(C)cc(NC(=O)/C=C/c2ccc([N+](=O)[O-])s2)c1 | ? | 4.1µM* | ? | 1.2µM* | ? | -102*
CCc1cccc(NC(=O)c2ccc(CNS(=O)(=O)c3ccc4c(c3)C(C)(C)C(=O)N4C)cc2)c1 | ? | / | / | 16µM* | / | /
Cn1cnc(S(=O)(=O)N2CCCCC2c2cc(C(=O)Nc3cccc4c3CCCC4)no2)c1 (centres undefined) | 21µM* | / | / | 13µM* | / | 30
O=C(Cc1ccc(Br)cc1)Nc1ccc(S(=O)(=O)NCC2CCCO2)cc1 (centres undefined) | 12µM* | -3% | -4% | 18µM* | -1% | -14
Cc1noc(C)c1C(=O)N1CCC2(CCCN(C(=O)Nc3cccc(F)c3)C2)CC1 | 15% | / | / | -3% | / | /
O=C(N/N=C/c1cc(Br)ccc1O)C(=O)Nc1ccccc1OC(F)(F)C(F)F | 5µM* | ? | ? | 2.8µM* | -11% | 156

Source: PubChem (National Center for Advancing Translational Sciences (NCATS))
